Assay outcomes (PubChem)
BAZ2B inh – qHTS Assay for Inhibitors of BAZ2B; AID 504333, 2011; Potency, µM (doses to about 114 µM), actives largely listed as inhibitors; hit rate 4.4% among 360,000; AlphaScreen BAZ2B-H3K14Ac peptide displacement; Bromodomain adjacent to zinc finger domain protein 2B (Homo sapiens), Q9UIF8; further: nearly all actives have a fitted effect of over 60% in size
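Complex of BAZ2B and biotin-H3K14Ac (50 nM apiece) forms over 30 min at RT, then faces library compounds up to 110 uM for another 30 min; AlphaScreen beads added, 20 min dark incubation, luminescence read.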
Sfp PPTase inh – qHTS Assay for Inhibitors of Bacillus subtilis Sfp phosphopantetheinyl transferase (PPTase). 4'-phosphopantetheinyl transferase ffp (Bacillus subtilis), Q9F4F7. Biochemical Sfp PPTase activity, qHTS. Potency, µM, most hits filed as inhibitors. hit rate 3.5% among 310,000;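 further: the enzyme is Sfp with the accession as filed and its product quenches rhodamine fluorescence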
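Compounds were incubated with enzyme (final 15 nM) for 15 min at room temperature before substrate addition started the reaction. Fluorescence at 525 nm excitation, 598 nm emission was recorded immediately and after 30 minutes.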
HP1b chromo inh – HTS for Inhibitors of HP1-beta Chromodomain Interactions with Methylated Histone Tails | Potency, µM (titrated, usually from 114 µM), actives largely listed as inhibitors | Chromobox protein homolog 1 (Homo sapiens), P83916 | hit rate 0.56% among 390,000 | AlphaScreen HP1-beta / biotin-H3K9me3 peptide binding | AID 540317, 2011; further: nearly all actives have a fitted effect of over 70% in size
Target sequence (P83916 whole entry, looked up): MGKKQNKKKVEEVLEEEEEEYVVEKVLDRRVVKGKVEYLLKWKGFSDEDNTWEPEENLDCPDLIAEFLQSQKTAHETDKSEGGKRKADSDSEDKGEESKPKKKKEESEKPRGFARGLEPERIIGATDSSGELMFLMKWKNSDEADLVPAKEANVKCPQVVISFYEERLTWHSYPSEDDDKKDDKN
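HP1-beta protein (50 nM final) preincubated 30 min at room temperature with biotinylated H3(1-18)K9me3 peptide (50 nM) in PBS pH 7.4, 0.01% Tween-20, then compound added for 30 min. AlphaScreen streptavidin donor/nickel chelate acceptor beads (10 ug/mL final), 30 min dark, luminescence read.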
G9a inh – qHTS Assay for Inhibitors of Histone Lysine Methyltransferase G9a; G9a H3K9 monomethylation, AlphaScreen, 2 h; Potency, µM (highest dose often 102 µM), usual class: inhibitors; hit rate 8.8% among 350,000; further: nearly all actives have a fitted effect of over 75% in size
Target sequence (Q96KQ7 913-1193 limits assumed): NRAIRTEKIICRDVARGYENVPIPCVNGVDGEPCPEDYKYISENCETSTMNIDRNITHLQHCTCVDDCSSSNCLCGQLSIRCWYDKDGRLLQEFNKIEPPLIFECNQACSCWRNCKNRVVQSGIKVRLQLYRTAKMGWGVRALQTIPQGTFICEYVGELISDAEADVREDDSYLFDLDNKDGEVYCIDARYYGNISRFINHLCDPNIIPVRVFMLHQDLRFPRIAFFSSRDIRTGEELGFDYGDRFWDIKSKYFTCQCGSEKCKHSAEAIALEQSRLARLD
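Compounds were preincubated with 20 nM G9a for 15 min, after which biotinylated H3K9 peptide (500 nM) and SAM (20 uM) started a 2 h room-temperature reaction. Monomethylated product was quantified by antibody-based AlphaScreen chemiluminescence.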
12-LOX inh – Primary qHTS assay for inhibitors of human arachidonate 12S-lipoxygenase (ALOX12): Round 2; Polyunsaturated fatty acid lipoxygenase ALOX12 (Homo sapiens), P18054; purified 12hLO, xylenol orange hydroperoxide absorbance; Potency, µM (highest dose often 108 µM), usual class: inhibitors; hit rate 1.1% among 580,000
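Hydroperoxide product was detected by ferrous iron/xylenol orange as the 573 to 405 nm absorbance ratio. Arachidonic acid at 40 uM (final) was turned over for 30 min at room temperature by 150 nM human 12hLO, pH 7.0 Hepes buffer, after 15 min compound preincubation.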
JMJD2A Tudor – qHTS Assay for Inhibitors of JMJD2A-Tudor Domain. Lysine-specific demethylase 4A (Homo sapiens), O75164. AlphaScreen JMJD2A-Tudor / H3K4me3 peptide binding. Potency, µM (series often up to 114 µM), actives largely listed as inhibitors. hit rate 4.4% among 390,000; further: nearly all actives have a fitted effect of over 50% in size
A number is an active result; . = inactive; ? = inconclusive; / = no result shown; ! = a repeat was not active; [ ] = another dose, or the depositor's remark. This is a sample that favours compounds with a hit; in the whole collection about 8.7% have one here. The call rests on the fitted dose curve; in most records, active means well fitted curve in the direction sought with a large enough effect; inconclusive means small, poorly fitted or top-dose-only effect, or another doubt; inactive means no such curve, though single readings can be large; an effect the other way counts as inactive or inconclusive.

SMILES	BAZ2B inh	Sfp PPTase inh	HP1b chromo inh	G9a inh	12-LOX inh	JMJD2A Tudor
Cc1ccc(-c2cc3nc(C)cc(NCc4ccco4)n3n2)cc1	.	?	.	?	.	.
Cc1ccc(OCCOC(=O)C2COc3ccccc3O2)cc1 (stereo not drawn)	/	/	/	/	.	/
N#Cc1c(NC(=O)Cn2nc(C(F)(F)F)c3c2CCCC3)sc2c1CCC2	79µM	?	32µM	2.8µM	?	?
COC(=O)[C@@H]1Cc2c([nH]c3ccccc23)[C@H]2C[C@@H](N3CCOCC3)C[C@@H](c3ccc(OC(F)(F)F)cc3)N21	/	/	/	/	.	/
Cc1ccc(S(=O)(=O)Nc2cc3c(cc2NCc2ccccc2)n(C)c(=O)n3C)cc1	.	/	?	16µM	.	?
COC(=O)c1cccc(-n2c(=O)n(Cc3ccccc3)c(=O)c3[nH]cnc32)c1C	.	.	.	18µM	.	.
CN(C)C(=O)N1CCCCC12Cc1ccccc1NC2=O (stereo not drawn)	/	/	/	/	.	/
O=C1CC(N2CCN(S(=O)(=O)c3ccccc3F)CC2)C(=O)N1c1ccccc1F (stereo not drawn)	/	/	?	/	?	16µM
COc1ccc(NC(=O)c2nn(C)c(=O)c3ccccc23)cc1OC	/	/	/	/	.	/
O=C(COc1ccc(F)cc1F)N1CCCC(Cc2nc3ccccc3[nH]2)C1 (stereo not drawn)	/	/	/	/	.	/
COc1ccc(OC)c(C2CC(=O)N3CN(c4cccc(Cl)c4C)CSC3=C2C#N)c1 (stereo not drawn)	32µM	3.5µM	?	1.4µM	11µM	18µM
Cc1ccc(NCc2ccccc2OCc2ccccc2F)cc1	?	.	.	?	.	?
Cc1ccc(NC(=O)N2CCc3ccccc32)cc1C	.	.	.	.	.	.
COc1ccccc1NC(=O)C(C)OC(=O)C(C)SCC(=O)Nc1ccc(C)cc1 (stereo not drawn)	.	/	.	35.5µM	?	.
O=C(/C=C/c1ccc(Br)cc1)NC1CCCC1	/	/	/	/	.	/
N#Cc1c(SCC(=O)Nc2cccc(F)c2)sc2c(O)cc(=O)[nH]c12	.	56µM	.	?	?	.
COc1ccc(CN2CCN(Cc3ccc(C(F)(F)F)cc3)CC2)cc1	25µM	.	?	7.1µM	?	7.9µM
Cc1ccc(C2NC(=O)NC3=C2CCc2ccccc23)cc1 (stereo not drawn)	.	?	.	10µM	?	.
Cc1ccc(N2C(=O)C(CC(=O)Nc3cccc(F)c3)N(C3CC3)C2=O)cc1 (stereo not drawn)	.	.	.	45µM	.	.
CC(=O)N1CCc2cc([N+](=O)[O-])ccc21	/	/	.	/	.	.
CCOC(=O)C(NC(=O)c1ccccc1Cl)(Nc1sc2c(c1C(N)=O)CCC2)C(F)(F)F (stereo not drawn)	.	?	.	28.2µM	?	.
COc1cccc(N2C(=O)C(CC(=O)Nc3ccccc3)N(C3CCCCC3)C2=O)c1 (stereo not drawn)	.	.	.	.	.	.
COc1ccc(-c2cc(N3CCN(C(=O)Cc4cccc(C)c4)CC3)n[nH]2)cc1	/	/	/	/	.	/
COc1ccc(N=c2scc(-c3ccc(OC)cc3)n2CCO)cc1	32µM	.	?	?	?	?
CCCCn1c(N)c(N(CCC(C)C)C(=O)CSc2nc3ccccc3n2C)c(=O)[nH]c1=O	/	/	.	/	.	79.4µM
SMILES	BAZ2B inh	Sfp PPTase inh	HP1b chromo inh	G9a inh	12-LOX inh	JMJD2A Tudor
S=C(NC1CCCCC1)N1CCn2cccc2C1c1ccncc1 (stereo not drawn)	50µM	.	.	?	.	.
CC(=O)Nc1ccc(S(=O)(=O)N2CCC(NC(=O)CC(C)(C)C)CC2)cc1	/	/	/	/	.	/
COc1cc2ncnc(NCc3ccco3)c2cc1OC	.	.	.	?	.	.
CCS(=O)(=O)N1CCN(c2cc3c(cc2[N+](=O)[O-])n(C)c(=O)n3C)CC1	56µM	.	.	?	.	.
Cc1cccc(C(=O)N2CCN(c3oc(-c4cccs4)nc3C#N)CC2)c1	/	/	/	/	.	/
Cc1cc2nc3n(c(=O)c2n1CC(=O)Nc1ccc(Cl)cc1F)CCCCC3	/	/	/	/	.	/
O=c1[nH]n(-c2ccc(F)cc2)c2ncccc12	.	.	.	.[0.0925 µM]	.	.
CC1CCC(=NNc2ccc(C(F)(F)F)cc2[N+](=O)[O-])CC1 (stereo not drawn)	10µM	.	?	3.5µM	.	40µM
Nc1cccc(-c2nc3ccc(C(=O)c4ccccc4)cc3[nH]2)c1	50µM	.	.	/	?	?
COc1cccc(-c2nc(SCC(=O)NCc3ccco3)c3c(=O)n(C)c(=O)n(C)c3n2)c1	.	/	.	.	?	.
COc1cc(/C=C2\CCC/C(=C\c3ccc(O)c(OC)c3)C2=O)ccc1O	?	.	?	45µM	?	28µM
CC(Nc1cccc([N+](=O)[O-])c1)C(=O)Nc1ccc(S(=O)(=O)N2CCCC2)cc1 (stereo not drawn)	.	/	.	50.1µM	.	.
S=C(Nc1ccccn1)NC1CCCCC1	?	?	.	.[12.7 µM]	22.4µM	.
COc1ccc(NC(=O)c2oc3ccccc3c2NC(=O)c2cc3ccccc3o2)c(OC)c1	.	/	.	.	.	.
O=C(CSc1ncccn1)Nc1cc(Cl)ccc1[N+](=O)[O-]	/	.	.	.	.	.
